Data reported in PubChem BioAssay (EPA / NIEHS).
Results filed as inconclusive are left out. Active and inactive are the calls of the source. How the source made its calls: active means hit-call score of the fitted dose curve at least 0.9, where 1 is the maximum; inconclusive means response in the unintended direction; inactive means score below 0.9.

Target: D(1A) dopamine receptor (Homo sapiens) (UniProt P21728)
Test: NVS_GPCR_hDRD1: NovaScreen (NVS) G Protein-Coupled Receptor Assay for human Dopamine Receptor D1 (DRD1) (AID 2283269)
Procedure: NVS_GPCR_hDRD1 is a biochemical, single-readout assay that uses extracted gene-proteins from HEK293 in a cell-free assay. Measurements were taken 1 hour after chemical dosing in a 96-well plate.NVS_GPCR_hDRD1 is one of one assay component(s) measured or calculated from the NVS_GPCR_hDRD1 assay. It is designed to make measurements of radioligand binding, a form of binding reporter, as detected with scintillation counting signals by Filter-based radiodetection technology.Data from the assay component NVS_GPCR_hDRD1 was analyzed into 1 assay endpoint. This assay endpoint, NVS_GPCR_hDRD1, was analyzed in the positive analysis fitting direction relative to DMSO as the negative control and baseline of activity. Using a type of binding reporter, loss-of-signal activity can be used to understand changes in the binding as they relate to the gene DRD1. Furthermore, this assay endpoint can be referred to as a primary readout, because the performed assay has only produced 1 assay endpoint. To generalize the intended target to other relatable targets, this assay endpoint is annotated to the gpcr intended target family, where the subfamily is rhodopsin-like receptor.
Binding assays used specific radioligands (tritiated, iodinated) with non-radioactive competitive displacement ligands in agonist or antagonist protocols (as indicated) and various reference compounds and inhibitors to titrate specific binding to receptors and transporters. Most enzyme assays (CYPs, kinases, phosphatases, proteases, HDACs) used recombinant protein and specific substrates (fluorescence mostly, some colorimetric and radioactive) and inhibitors, followed by a biochemical separation of substrate and product. All assays for the biochemical HTS were initially run in duplicate at a single concentration (10 uM for CYP450 assays and 25 uM for all others). […] Each assay was run with positive and negative controls, and concurrent controls on every plate. The follow-up (secondary) screen tested active chemical-pairs in concentration series, as well as a few additional assays not tested in the primary screen, some selected negative inactives, and several cases re-run in the concentration series for confirmatory purposes.

Chain of D(1A) dopamine receptor (Homo sapiens) (P21728 whole entry, looked up): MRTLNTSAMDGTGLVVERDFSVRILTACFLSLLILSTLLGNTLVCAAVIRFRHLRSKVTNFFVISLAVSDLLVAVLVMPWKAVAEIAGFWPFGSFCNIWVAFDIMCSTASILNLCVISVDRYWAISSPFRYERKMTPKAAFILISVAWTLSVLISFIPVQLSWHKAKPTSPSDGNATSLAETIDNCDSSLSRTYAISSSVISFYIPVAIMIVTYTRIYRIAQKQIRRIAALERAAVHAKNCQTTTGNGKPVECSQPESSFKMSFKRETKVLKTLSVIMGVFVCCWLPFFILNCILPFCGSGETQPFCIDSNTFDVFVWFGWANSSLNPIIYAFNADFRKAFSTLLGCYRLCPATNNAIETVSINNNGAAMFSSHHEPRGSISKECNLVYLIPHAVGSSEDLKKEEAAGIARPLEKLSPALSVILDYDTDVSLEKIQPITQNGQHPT

| SMILES | outcome | AC50 |
| --- | --- | --- |
| N#Cc1ccccc1N | inactive | – |
| CCCCCCCCCCCCc1cccc(S(=O)(=O)O)c1 | – | 7.44 µM (active) |
| O=S(=O)(C(Cl)(Cl)Cl)C(Cl)(Cl)Cl | – | 13.8 µM (active) |
| CCCCCCCCCCCCN(C)C | inactive | – |
| Cc1ccc(OP(=O)(Oc2ccc(C)cc2C)Oc2ccc(C)cc2C)c(C)c1 | – | 14.3 µM (active) |
| [Cl][Sn]([c]1ccccc1)([c]1ccccc1)[c]1ccccc1 | – | 0.6 µM (active) |
| CC(C)(C)c1cc([N+](=O)[O-])cc(C(C)(C)C)c1O | inactive | – |
| Oc1ccc(Cc2ccc(O)cc2)cc1 | inactive | – |
| CC(C=O)Cc1ccc2c(c1)OCO2 (stereo not given) | inactive | – |
| CCCCCCCCCCBr | inactive | – |
| OC(Cc1ccccc1Cl)(Cn1[nH]cnc1=S)C1(Cl)CC1 (stereo not given) | inactive | – |
| N#CCCC(Br)(C#N)CBr (stereo not given) | – | 11 µM (active) |
| O=C1C=CC(=O)c2ccccc21 | – | 4.98 µM (active) |
| Brc1c(Br)c(Br)c(Oc2c(Br)c(Br)c(Br)c(Br)c2Br)c(Br)c1Br | inactive | – |
| O=[N+]([O-])c1ccc(Nc2ccccc2)cc1 | – | 8.91 µM (active) |
